This is part of a sample that, as a whole, favours compounds with a hit. Of some 79,000 tested, about 15% had one in any assay. Activity calls are given as the source filed them. No stated cut-off is given here; in the data, active means growth inhibition above about 70%; inactive means the rest.
Columns and labels:
[1] = NCI Yeast Anticancer Drug Screen. Data for the rad52 strain (AID 147);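 further: 0% = growth of vehicle-treated control cultures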; conditions: S. cerevisiae rad52 mutant growth inhibition, hits give high values
In short: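 Genetically altered yeast (DNA damage repair defect) treated with compound; inhibition calculated relative to vehicle.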

[2] = NCI Yeast Anticancer Drug Screen. Data for the wt1 strain (AID 149);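 further: 0% = growth of vehicle-treated wt1 cultures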; conditions: S. cerevisiae wt1 strain (SPY 50644) growth inhibition, hits give high values
In short: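 Each compound is tested on wt1 yeast and the loss of growth versus vehicle gives the inhibition value.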

[3] = NCI Yeast Anticancer Drug Screen. Data for the rad50EPP+ strain (AID 151);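 further: 0% = growth of vehicle-treated control cultures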; conditions: S. cerevisiae rad50 mutant strain, hits give high values
In short: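 Strain rad50EPP+; compound exposure; % growth inhibition vs vehicle.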

[4] = NCI Yeast Anticancer Drug Screen. Data for the rad50 strain (AID 155);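 further: 0% = growth of vehicle-only cultures of the same strain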; conditions: S. cerevisiae rad50 strain growth inhibition, hits give high values
In short: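 Vehicle-treated cultures provide the reference for the growth inhibition reported for compound-exposed, repair-deficient yeast.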

[5] = NCI Yeast Anticancer Drug Screen. Data for the mec2-1 strain (AID 157); conditions: S. cerevisiae mec2-1 strain, hits give high values
In short: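 Cells of the genetically defined mec2-1 yeast strain are incubated with test compound. Inhibition of growth is calculated against vehicle-treated controls.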

[6] = NCI Yeast Anticancer Drug Screen. Data for the rad14 strain (AID 159);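 further: 0% = growth of vehicle-treated control cultures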; conditions: S. cerevisiae rad14 strain growth inhibition, hits give high values
In short: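 Inhibition of growth is reported for a repair-deficient yeast mutant following compound treatment, calculated relative to cultures that received vehicle.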

[7] = NCI Yeast Anticancer Drug Screen. Data for the sgs1 mgt1 strain (AID 161);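 further: 0% = growth of cultures given vehicle only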; conditions: S. cerevisiae sgs1 mgt1 strain, hits give high values
In short: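 Test agents were incubated with a DNA-repair-mutant yeast strain. Growth was then read and compared against vehicle-treated controls.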

[8] = NCI Yeast Anticancer Drug Screen. Data for the CLN2oe strain (AID 163);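 further: 0% = growth of vehicle-only control cultures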; conditions: S. cerevisiae CLN2oe strain, hits give high values
In short: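 Strain altered in cell-cycle control, incubated with compound; growth compared to solvent-treated controls.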

[9] = NCI Yeast Anticancer Drug Screen. Data for the cln2 rad14 strain (AID 165);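 further: 0% = growth equal to vehicle treated cultures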; conditions: S. cerevisiae cln2 rad14 strain, hits give high values
In short: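 The screen exposed genetically defined yeast (cln2 rad14) to test compounds and scored growth inhibition relative to vehicle-treated controls.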

[10] = NCI Yeast Anticancer Drug Screen. Data for the bub3 strain (AID 167); conditions: S. cerevisiae bub3 mutant strain, hits give high values
In short: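 Mutant yeast screening strain plus compound; vehicle-treated cultures serve as the 0% inhibition reference.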

[11] = NCI Yeast Anticancer Drug Screen. Data for the wt2 strain (AID 169); conditions: S. cerevisiae wt2 strain growth inhibition, hits give high values
In short: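 Steps: yeast strain treated with compound; growth recorded; inhibition calculated relative to cultures given vehicle alone.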

[12] = NCI Yeast Anticancer Drug Screen. Data for the mlh1 strain (AID 171);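 further: 0% = growth of vehicle-treated control cultures of the same strain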; conditions: S. cerevisiae mlh1 strain growth inhibition, hits give high values
In short: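 Yeast screen: mutant strain plus compound, growth scored against vehicle control wells.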

[13] = NCI Yeast Anticancer Drug Screen. Data for the mlh1 rad18 strain (AID 175); conditions: S. cerevisiae mlh1 rad18 strain growth inhibition, hits give high values
In short: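 Compound-treated yeast growth, normalised to vehicle controls. Strain bears defined DNA repair mutations.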

[14] = NCI Yeast Anticancer Drug Screen. Data for the rad18 strain (AID 177); conditions: S. cerevisiae rad18 mutant growth inhibition, hits give high values
In short: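 Inhibition values reflect reduced yeast growth compared with vehicle-treated controls, using a strain engineered with a DNA damage repair defect.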

[15] = at 5.0 µM (retest, dose inferred, filed as 0.5)
[16] = at 50.0 µM (retest, dose inferred, filed as 5.0)

Measured: growth inhibition

Cc1c2cc[n+](CCN3CCCCC3)cc2c(C)c2c1[nH]c1ccc(O)cc12
inactive: [1]; at 1.2 µM 19% | [1]; at 3.7 µM 44% | [2]; at 1.2 µM 2% | [2]; at 3.7 µM 2% | [2]; at 11.0 µM 5% | [2]; at 33.0 µM 6% | [2]; at 100.0 µM 29% | [3]; at 1.2 µM 4% | [3]; at 3.7 µM 16% | [3]; at 11.0 µM 62% | [4]; at 1.2 µM 17% | [4]; at 3.7 µM 47% | [4]; [15] 36% | [5]; at 1.2 µM -2% | [5]; at 3.7 µM 3% | [5]; [15] 25% | [5]; at 11.0 µM 5% | [5]; at 33.0 µM 15% | [5]; [16] 4% | [5]; at 50.0 µM 57.5% | [6]; at 1.2 µM 1% | [6]; at 3.7 µM 12% | [6]; at 11.0 µM 1% | [6]; at 33.0 µM 14% | [7]; [15] 2% | [7]; [16] 38% | [8]; at 1.2 µM -3% | [8]; at 3.7 µM -3% | [8]; at 11.0 µM -3% | [8]; at 33.0 µM 4% | [9]; [15] 5% | [9]; [16] 6% | [9]; at 50.0 µM 30.1% | [10]; at 1.2 µM -20% | [10]; at 3.7 µM 5% | [10]; [15] 16% | [10]; at 11.0 µM -4% | [10]; at 33.0 µM -5% | [10]; [16] 28% | [11]; at 1.2 µM 5% | [11]; at 3.7 µM 4% | [11]; at 11.0 µM 5% | [11]; at 33.0 µM 12% | [12]; at 1.2 µM -5% | [12]; at 3.7 µM -4% | [12]; at 11.0 µM 0% | [12]; at 33.0 µM 8% | [13]; [15] 3% | [13]; [16] 25% | [14]; at 1.2 µM -2% | [14]; at 3.7 µM -5% | [14]; at 11.0 µM -4% | [14]; at 33.0 µM -4% | [14]; at 100.0 µM 41%
active: [1]; at 11.0 µM 81% | [1]; at 33.0 µM 93% | [1]; at 100.0 µM 98% | [3]; at 33.0 µM 89% | [3]; at 100.0 µM 96% | [4]; at 11.0 µM 74% | [4]; at 33.0 µM 91% | [4]; [16] 97% | [4]; at 50.0 µM 97.8% | [4]; at 100.0 µM 98% | [5]; at 100.0 µM 98% | [6]; at 100.0 µM 93% | [7]; at 50.0 µM 89.2% | [8]; at 100.0 µM 72% | [10]; at 50.0 µM 90.5% | [10]; at 100.0 µM 97% | [11]; at 100.0 µM 96% | [12]; at 100.0 µM 97% | [13]; at 50.0 µM 81.8%

Reference: PubChem BioAssay (NCI)
